The record followed here is ChEMBL document CHEMBL4513216, “Probing the Open Global Health Chemical Diversity Library for Multistage-Active Starting Points for Next-Generation Antimalarials” (ACS Infect Dis, 2020).

Out of some 68,000 compounds screened, about 2,700 (4%) showed an effect of 50% or more. Only a selection was taken, and strong results are over-represented in it overall.

The test system of the assay is Plasmodium berghei. Put plainly: Screen against P. berghei liver stage (PbLuc), transformed with Luciferase, at 2uM. The assay is classed as functional, HepG2. The note with it: tested at 2 uM.
Take `O=C(NCCNCc1cccc2c1OCCCO2)C1CCCC1`: the INHIBITION is on record as 77.72%.

Regarding `O=C1Nc2ccccc2CNC12CCN(CC1CC1)CC2`, the INHIBITION turned out to be 58.42%.

For the compound `CC(CNC(=O)Nc1ccc(F)cc1Br)N1CCOCC1` (centres undefined), the INHIBITION is reported as 74.22%.

For the compound `CC(C)NC(=O)NCCCc1cccc(F)c1`, the INHIBITION is 78.96%.

As for `Cc1cnc(CN2CCN(c3nc(C)cs3)C(C)C2)cn1` (centres undefined), the INHIBITION is recorded as 50.3%.

In the case of `COc1cc(N2CCN(Cc3ccsc3)C(CCO)C2)nc(N)n1` (centres undefined), the INHIBITION is listed as 39.92%.

Regarding `COc1cccc(C(=O)NC(C)CCN2CCOCC2)c1F` (centres undefined), the INHIBITION is -22.65%.

In the case of `c1ccc(-n2cc(CN3CCCC3Cn3cncn3)nn2)cc1` (centres undefined), the INHIBITION is 15.47%.

Take `CN(C)S(=O)(=O)N1C[C@H]2CC[C@@H](C1)N(Cc1cccc(C#N)c1)C2`: the INHIBITION turned out to be -19.83%.

In the case of `Cc1cccc(CN2CCC3(CCCN(C(=O)CN(C)C)C3)C2=O)n1` (centres undefined), the INHIBITION was 28.95%.

As for `CC(NC(=O)CCn1cccn1)c1cn(-c2ccccc2)nn1` (centres undefined), the INHIBITION is recorded as 2.26%.

`CN(C)C[C@H]1C[C@@H]2CN(C(=O)c3ccco3)C[C@@H]2O1`: the INHIBITION is 10.49%.

On to `CN(C(=O)c1ccc(C#N)cc1)c1nnc(C2CCOC2)s1` (centres undefined), for which the INHIBITION came to -7.22%.

As to `O=C(NCc1cc(-c2ccccc2)no1)NCC1CCCO1` (centres undefined), the INHIBITION is recorded as -3.26%.

As to `O=C(c1ccsc1)N1CCO[C@@H]2CN(Cc3nccs3)C[C@@H]2C1`, the INHIBITION came to 41.28%.

`CCc1nc(CN2CCCN(C(=O)CCc3ccco3)CC2)cs1`: the INHIBITION came out at 44.12%.

Consider `CC1CCc2nc(O)c(C(=O)NCCN(C)C)cc2C1` (centres undefined), for which the INHIBITION is 27.24%.

Consider `Cc1cc(CN2CCCC2c2c(C)nn(C)c2Cl)on1` (centres undefined), for which the INHIBITION was determined as -50.23%.

With `CC1COCCN1C(=O)c1cnccn1` (centres undefined), the INHIBITION was determined as -108.55%.

Consider `Cc1ccoc1C1=NNC(=CN2CCCC(Cn3cncn3)C2)O1` (centres undefined), for which the INHIBITION worked out at 3.9%.

`OCCOCc1n[nH]c2c1CN(Cc1ccco1)C2`: the INHIBITION turned out to be 8.99%.

As to `O=C(Cn1cccn1)NCC1CCCN(Cc2ccccc2)C1` (centres undefined), the INHIBITION is on record as 81.59%.

For `CCOc1cncc(N2CCN(c3ccccc3O)CC2)n1`, the INHIBITION was 22.75%.

In the case of `Cc1ccsc1C(=O)N1CCc2ncc(CN(C)C)n2CC1`, the INHIBITION is 23.59%.

For `CC(=O)N1CCc2nc(N3CCCC3)nc(C)c2C1`, the INHIBITION turned out to be 15.57%.

As to `CCOC(=O)CNC(=O)NCc1cc(C)n(-c2ccccc2OC)c1C`, the INHIBITION is reported as 7.91%.

Consider `CC(C)(C)SCC(=O)NC(C)(C(N)=O)c1cccc(Cl)c1` (centres undefined), for which the INHIBITION is -20.64%.

Take `CCN(C(=O)CS(=O)(=O)c1cc(OC)c(OC)cc1C)C1CC1`: the INHIBITION is listed as 35.41%.

Consider `CC(=O)N[C@@H]1CN(C(=O)c2csc(C(C)C)n2)C[C@H]1C(C)C`, for which the INHIBITION was found to be 3.62%.

Take `CC(C)C[C@@H](CO)n1cc(-c2cncnc2)nn1`: the INHIBITION was found to be 26.99%.

On to `CS(=O)(=O)NCc1cnc2n1CCN(Cc1ccsc1)CC2`, for which the INHIBITION is on record as -75.39%.

In the case of `Cc1ccc(-c2ncc(C(=O)N3CCCN4CCC[C@H]4C3)c(O)n2)cc1`, the INHIBITION is recorded as 32.26%.

For `COCCCN1CC2(CCN(Cc3ncc[nH]3)CC2)CC1=O`, the INHIBITION is recorded as 25.13%.

As to `CC(c1cccc(F)c1)N1CCN(Cc2nccn2C)CC1` (centres undefined), the INHIBITION is recorded as 0.46%.

For the compound `Cc1cc(C)c(CNC(=O)NCc2cc(F)cc(F)c2)c(=O)[nH]1`, the INHIBITION is recorded as 23.42%.

Take `Fc1cccc(-c2nnn3c2COC(CNCc2nccs2)C3)c1` (centres undefined): the INHIBITION is recorded as -19.51%.

Take `CCc1n[nH]c(C2CN(Cc3nnc(C4CC4)n3C)CCO2)n1` (centres undefined): the INHIBITION is given as 51.32%.

Turning to `Cc1noc(C)c1CN1CC2(CCCCN2C)CC1=O` (centres undefined), the INHIBITION amounted to 21.57%.

Regarding `Cc1cc(C)n(C2CCCN(C(=O)c3cccc4[nH]ncc34)C2)n1` (centres undefined), the INHIBITION is given as -15.33%.

For the compound `CCC(=O)N1CCN(C(=O)CCn2cc(Cl)cn2)[C@H]2CS(=O)(=O)C[C@H]21`, the INHIBITION was found to be 32.71%.

Regarding `Cc1ccccc1[C@@H]1CN(Cc2nc3ncccn3n2)C[C@H]1C(=O)O`, the INHIBITION turned out to be -18.59%.

For `CC(C)COC[C@H]1CC[C@H]2[C@H](CCN2C(=O)c2ccncc2F)O1`, the INHIBITION is listed as 55.49%.

Consider `Cc1cnn(CC2CCCCN2CC(=O)Nc2nncs2)c1` (centres undefined), for which the INHIBITION was 23.65%.

Take `COCCNC(=O)Cn1cc2c(n1)c(C)nn2C(C)C`: the INHIBITION is -28.32%.

As to `CC(=O)N(C)CC(=O)Nc1ccc(C)cc1OCc1ccccc1`, the INHIBITION is 50.03%.

For the compound `Cc1nc(N2C[C@H]3CNC[C@H]3C2)c2sccc2n1`, the INHIBITION was 50.98%.

Regarding `COc1ccccc1C(C)CC(=O)N1CCN(S(N)(=O)=O)CC1` (centres undefined), the INHIBITION was 50.46%.

On to `Cc1ccc(CN2C[C@@H](OCc3csc(C)n3)[C@H]3COC[C@H]32)s1`, for which the INHIBITION was 9.36%.

Consider `COCCN1CCC(CNC(=O)C2(c3cc(C)cc(C)c3)CCC2)C1` (centres undefined), for which the INHIBITION amounted to -36.13%.
